Assay results reported in PubChem BioAssay AID1508622 (National Center for Advancing Translational Sciences (NCATS), 2021).
Activity calls are given as the source filed them. A call without a number means that no potency is given here. The call rests on the fitted dose curve; in most records, active means well fitted activation curve with a large enough effect; inconclusive means small, poorly fitted or top-dose-only effect; inactive means no such curve, though single readings can be large or run the other way.

test: Confirmatory qHTS for Identification of Small Molecule Activators of Huntingtin-Antisense Promoter Activity; details: HEK293 HTT-AS promoter firefly luciferase reporter, 24 h; series mostly up to 57.5 µM
From the text: Assay Provider: Russell L. Margolis M.D.
Department Neurology, Johns Hopkins University School of Medicine, Baltimore, MD
Huntington's Disease (HD) is a neurodegenerative disorder caused by a CAG repeat expansion in exon 1 of huntingtin (HTT). While there are currently no disease-modifying treatments for HD, recent efforts have focused on development of nucleotide-based therapeutics to lower HTT expression. As an alternative to siRNA or oligonucleotide methods, we hypothesized that suppression of HTT expression might be accomplished by small molecules that either (1) directly decrease HTT expression by suppressing HTT promoter activity or (2) indirectly decrease HTT expression by increasing the promoter activity of HTT-AS, the gene antisense to HTT that appears to inhibit expression of HTT.
We developed and employed a high throughput screen for modifiers of HTT and HTT-AS promoter activity using luminescent reporter HEK293 cells; of the 52,041 compounds tested, we identified 898 replicable hits. We used a rigorous stepwise approach to assess compound toxicity and the capacity of the compounds to specifically lower huntingtin protein in 5 different cell lines, including HEK293 cells, HD lymphoblastoid cells, mouse primary neurons, HD iPSCs differentiated into cortical-like neurons, and HD hESCs. We found no compounds which were able to lower huntingtin without lowering cell viability in all assays, though the potential efficacy of a few compounds at non-toxic doses could not be excluded.
SEQUENCE No. (1, 2, 3, etc.); […] (e.g., Cells, Incubation, Reagent, etc.); VALUE and DESCRIPTION.
1; Reagent; 4 uL; 2,500 Hek293 luciferase reporter cells per wells
3; Compound; 23 nL; Control inhibitor / compound library
5; Reagent; 2.5 uL; Firefly Luc reagent; Dual-Glo Luciferase Reporter Assay System (Promega)
6; Time; 10 min; room temperature incubation
7; Detection; Luminescence; FLuc
NOTES (numbers refer to sequence above)
1; High-throughput screening, measuring luminescence from a Hek293 luciferase reporter, was performed in 1,536 well white-walled tissue-culture treated plates. 2,500 cells were plated in 4 uL of Opti-MEM per well using a Multidrop Combi Reagent Dispenser (ThermoFisher).
2; Assay plates were cultured for 24 hours.
3; Control inhibitor (PTC124; final concentration of 50 uM) and compound library (at final concentrations of 460 nM - 57.5 uM) were added to the assay plate using the Kalypsis Pintool Robotic System equipped with 1536 pinheads.
4; Cells were then incubated for 24 hours at 37C prior to luminescence measurements.
5; In all cases, luminescence was measured using the Dual-Glo Luciferase Reporter Assay System (Promega) following the manufacturer's instructions.
6; Room temperature incubation.
7; Luminescence signal was obtained using the PerkinElmer ViewLux plate reader. Results were normalized to vehicle control (0% activity) and zero RLU (-100% activity).
Potency means the concentration at half of the fitted maximal effect.

Structure (SMILES) | Potency
Cc1ccc(CSC2=Nc3ccccc3C3=NC(CC(=O)NC4CCCCC4)C(=O)N23)cc1 (stereo not given) | inactive
CCOC(=O)c1cc(-c2ccccc2)n(-c2cccc(C(=O)Nc3cccc(F)c3)c2)c1C | inactive
CC1CCCCN1C(=O)CSc1nc2ccccc2nc1Cc1ccc(Cl)cc1 (stereo not given) | inactive
CCCc1cc(N2CCN(c3ccccc3)CC2)n2cnnc2n1 | inactive
COc1cccc(OCc2nc3ccccc3n2CCOc2ccccc2)c1 | inactive
CC1=C(C(=O)Nc2ccc(Cl)cc2)C(c2ccccc2C)n2ncc(C(=O)Nc3ccc(C)cc3)c2N1 (stereo not given) | inactive
O=C(Nc1ccc(S(=O)(=O)N(Cc2ccccc2)c2ccccc2)cc1)c1ccc(F)cc1 | inactive
Cc1cc(NC(=O)CN(C)S(=O)(=O)c2ccc3c(c2)CCC(=O)N3)ccc1Br | inactive
CCc1nc2ccc(C(=O)NCCc3ccc(OC)cc3OC)cc2nc1CC | inactive
Cc1ccc2nc(SCc3nc(-c4ccccc4C)no3)[nH]c2c1 | inactive
CCN1c2ccccc2-c2nc(SCC(=O)Nc3cc(F)ccc3F)ncc2S1(=O)=O | inactive
CC(C)Oc1ccc(C(=O)N(Cc2ccco2)c2ccccn2)cc1 | 2.69 µM (active)
Cc1ccccc1-c1ccnc2c(-c3ccc(F)cc3)c(C)nn12 | inactive
Cc1ccc(C(Nc2ccccn2)c2ccc3cccnc3c2O)cc1 (stereo not given) | inactive
Cc1cc(Nc2cccc(C(F)(F)F)c2)nc2ccc(NC(=O)c3cccnc3)cc12 | inactive
Cc1ccc(Cl)cc1N1CCN(CCCNC(=O)C2COc3ccccc3C2)CC1 (stereo not given) | inactive
CCCS(=O)(=O)NCCc1sc2nc(-c3ccc(Cl)cc3)nn2c1C | inactive
O=C(C1CCC(CNS(=O)(=O)c2cccs2)CC1)N1CCN(c2ccc(Cl)cc2)CC1 (stereo not given) | inactive
CCN1C(=O)c2ccccc2Sc2ccc(NC(=O)c3cccc(C)c3)cc21 | inactive
CCOc1ccc(/C=C/c2nc(C#N)c(NCc3ccccc3)o2)cc1 | inactive

Structure (SMILES) | Potency
COc1cccc([C@@H](C)NCCCc2ccccc2Cl)c1 | inactive
Cc1cc(F)ccc1NC(=O)C1CCCN(C(=O)c2cnn(-c3ccccc3)c2-n2cccc2)C1 (stereo not given) | inactive
CCc1c(C)nc2nncn2c1Nc1ccc(C(C)C)cc1 | inactive
Cc1cc(C)cc(NC(=O)C2CCCN2S(=O)(=O)c2ccc3c(c2)CCCC(=O)N3)c1 (stereo not given) | inactive
Cc1ccccc1NC(=O)c1c(NC(=O)C(F)(F)F)sc2c1CCCCC2 | inactive
COc1ccc(NC(=O)CSc2nc(-c3ccco3)cc(C(F)(F)F)n2)cc1OC | inactive
Cc1ccc(NCc2cccn2-c2nnc(N3CCC(C(=O)NCc4ccc(OC(C)C)cc4)CC3)s2)cc1 | inactive
COc1ccc(N(CC(=O)N2CCN(c3cccc(C)c3C)CC2)S(=O)(=O)c2c(C)noc2C)cc1 | inactive
O=C(Cn1c(=O)oc2cc(S(=O)(=O)N3CCCCCC3)ccc21)Nc1cccc(C(F)(F)F)c1 | inactive
Cc1cccc(-c2nc(CSCC(=O)N3CCN(c4ccccc4)CC3)c(C)o2)c1 | inactive
COc1cc(NS(=O)(=O)c2ccc3c(c2)CCCN3C(C)=O)cc(OC)c1OC | inactive
Cc1ccc(Nc2cc(C(=O)NC3CCCC3)c3ccccc3n2)cc1C | inactive
COc1ccc(NC(=O)CSc2nc(-c3cccs3)cc(C(F)(F)F)n2)cc1OC | inactive
CC(C)Cn1c(-c2ccc(S(=O)(=O)N3CCCC3)cc2)csc1=Nc1ccccc1 | inactive
COc1ccc(NC(=O)C(=O)NCC(c2cccnc2)N2CCc3ccccc3C2)cc1 (stereo not given) | inactive
CCN(CCCNC(=O)CSc1cc(=O)n(CC)c2ccccc12)c1ccccc1 | inactive
COc1cccc(N2CCN(C(=O)c3ccc4nc(N5CCC(C)CC5)sc4c3)CC2)c1 | inactive
COc1ccc(Br)cc1CNC(=O)CSc1n[nH]c(-c2ccccc2)n1 | inactive
CCOC(=O)c1ccc(C#Cc2ccc3c(c2)C(C)(C)CCS3)nc1 | inactive
COc1ccc(CCNC(=O)c2ccc3c(c2)CCN3S(=O)(=O)c2ccc(Cl)cc2)cc1 | inactive
